Experimental findings from the supplement of paper PMC9023506 are described below.

Each structure is given as a SMILES string. Counter-ions that a name gives are not always drawn.

The assay relates to Danio rerio larvae (5 dpf). The assay can be described thus: habituation to 1-s acoustic pulses, difference vs DMSO (percentage points (treated minus DMSO)); higher = more of the behaviour than the DMSO vehicle control. To be noted: 10 µM; exposure time: 3 h pre-incubation + 3 h imaging. The method, then: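 5-dpf wild-type zebrafish larvae were imaged in 96-well plates. They were treated with 190 Tocris FDA-approved drugs at 10 µM (1 µl/ml DMSO) for 3 h before and 3 h during imaging at 28.5 °C, 48 larvae per drug. Automated image analysis gave % time moving and optomotor responses. Values are drug group mean minus DMSO vehicle mean (n=844), in percentage points, for 10 behaviours.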
For `CCN(Cc1ccncc1)C(=O)C(CO)c1ccccc1` (stereo not given) [Tropicamide], the “habituation to 1-s acoustic pulses” value was -1.73.
For the molecule `Nc1ncn([C@@H]2O[C@H](CO)[C@@H](O)[C@H]2O)c(=O)n1` [5-Azacytidine], the “habituation to 1-s acoustic pulses” value came to 0.737.
With `Cn1cnc([N+](=O)[O-])c1Sc1ncnc2[nH]cnc12` [Azathioprine], the “habituation to 1-s acoustic pulses” value is -2.96.
For the molecule `NC(=O)c1ncn([C@@H]2O[C@H](CO)[C@@H](O)[C@H]2O)n1` [Ribavirin], the “habituation to 1-s acoustic pulses” value is -1.17.
In the case of `COc1ccccc1OCC(O)CN1CCN(CC(=O)Nc2c(C)cccc2C)CC1` (stereo not given) [Ranolazine dihydrochloride], the “habituation to 1-s acoustic pulses” value is -4.45.
As to `C=C1[C@H](CO)[C@@H](O)C[C@@H]1n1cnc2c(=O)[nH]c(N)nc21` [Entecavir], the “habituation to 1-s acoustic pulses” value was found to be 3.17.
`CC(C)N(CCCCOCC(=O)NS(C)(=O)=O)c1cnc(-c2ccccc2)c(-c2ccccc2)n1` [Selexipag]: the “habituation to 1-s acoustic pulses” value was -0.45.
For `CC1(C)O[C@@H]2[C@@H](CO[C@@]3(COS(N)(=O)=O)OC(C)(C)O[C@@H]23)O1` [Topiramate], the “habituation to 1-s acoustic pulses” value is -3.26.
For `CCC(=O)O[C@]1(C(=O)SCF)[C@H](C)C[C@H]2[C@@H]3C[C@H](F)C4=CC(=O)C=C[C@]4(C)[C@@]3(F)[C@@H](O)C[C@@]21C` [Fluticasone propionate], the “habituation to 1-s acoustic pulses” value came out at 3.04.
With `OCCN1C[C@H](O)[C@@H](O)[C@H](O)[C@H]1CO` [Miglitol], the “habituation to 1-s acoustic pulses” value came out at 0.997.
As for `CCCN(CCC)S(=O)(=O)c1ccc(C(=O)O)cc1` [Probenecid], the “habituation to 1-s acoustic pulses” value stood at 4.24.
To `CCCCCOC(=O)Nc1nc(=O)n([C@@H]2O[C@H](C)[C@@H](O)[C@H]2O)cc1F` [Capecitabine] belongs -3.26; to `CS(=O)(=O)CCNCc1ccc(-c2ccc3ncnc(Nc4ccc(OCc5cccc(F)c5)c(Cl)c4)c3c2)o1` [Lapatinib], -1.43.
In the case of `CCCc1nc(C(C)(C)O)c(C(=O)O)n1Cc1ccc(-c2ccccc2-c2nnn[nH]2)cc1` [Olmesartan], the “habituation to 1-s acoustic pulses” value was found to be 3.67.
For `CC#C[C@]1(O)CC[C@H]2[C@@H]3CCC4=CC(=O)CCC4=C3[C@@H](c3ccc(N(C)C)cc3)C[C@@]21C` [Mifepristone], the “habituation to 1-s acoustic pulses” value is -0.152.
`CCCN(CCc1cccs1)[C@H]1CCc2c(O)cccc2C1` [Rotigotine hydrochloride]: the “habituation to 1-s acoustic pulses” value is -12.9.
Next, `CN/C(=N\CCSCc1nc[nH]c1C)NC#N` [Cimetidine]: 5.48; `CN1CCN2c3ncccc3Cc3ccccc3C2C1` (stereo not given) [Mirtazapine]: -2.79.
Consider `Cn1nnc2c(C(N)=O)ncn2c1=O` [Temozolomide], for which the “habituation to 1-s acoustic pulses” value came to 4.01.
As to `C[C@]12CCC(=O)C=C1CC[C@@H]1[C@@H]2[C@@H](O)C[C@@]2(C)[C@H]1CC[C@]2(O)C(=O)CO` [Hydrocortisone], the “habituation to 1-s acoustic pulses” value stood at 2.73.
Consider `COc1cc2nc(N3CCN(C(=O)c4ccco4)CC3)nc(N)c2cc1OC` [Prazosin hydrochloride], for which the “habituation to 1-s acoustic pulses” value worked out at 0.4.
Consider `CC(C)c1nc(CN(C)C(=O)N[C@H](C(=O)N[C@@H](Cc2ccccc2)C[C@H](O)[C@H](Cc2ccccc2)NC(=O)OCc2cncs2)C(C)C)cs1` [Ritonavir], for which the “habituation to 1-s acoustic pulses” value was -0.262.
On to `CCc1ccc(CCOc2ccc(CC3SC(=O)NC3=O)cc2)nc1` (stereo not given) [Pioglitazone hydrochloride], for which the “habituation to 1-s acoustic pulses” value is 0.476.
Turning to `Clc1ccc(COC(Cn2ccnc2)c2ccc(Cl)cc2Cl)c(Cl)c1` (stereo not given) [Miconazole nitrate], the “habituation to 1-s acoustic pulses” value is -15.5.
Consider `Nc1ncn([C@H]2C[C@H](O)[C@@H](CO)O2)c(=O)n1` [Decitabine], for which the “habituation to 1-s acoustic pulses” value is 5.67.
To `OCCOCCN1CCN(C2=Nc3ccccc3Sc3ccccc32)CC1` [Quetiapine hemifumarate] belongs -4.36; to `CC/C(=C(\c1ccccc1)c1ccc(OCCN(C)C)cc1)c1ccccc1` [Tamoxifen citrate], -6.99; to `CN(C)CCc1c[nH]c2ccc(C[C@H]3COC(=O)N3)cc12` [Zolmitriptan], -1.85.
Take `CC(C)c1nc(N(C)S(C)(=O)=O)nc(-c2ccc(F)cc2)c1/C=C/[C@@H](O)C[C@@H](O)CC(=O)O` [Rosuvastatin calcium]: the “habituation to 1-s acoustic pulses” value worked out at 0.315.
Consider `NS(=O)(=O)c1cc2c(cc1Cl)NC(C1CC3C=CC1C3)NS2(=O)=O` (stereo not given) [Cyclothiazide], for which the “habituation to 1-s acoustic pulses” value is 2.19.
Turning to `C[C@H]1C[C@@H]2[C@H]([C@@H](O)C[C@@]3(C)[C@H]2CC[C@]3(O)C(=O)CO)[C@@]2(C)C=CC(=O)C=C12` [Methylprednisolone], the “habituation to 1-s acoustic pulses” value is -1.22.
In the case of `CC(C)n1c(/C=C/C(O)CC(O)CC(=O)O)c(-c2ccc(F)cc2)c2ccccc21` (stereo not given) [Fluvastatin sodium], the “habituation to 1-s acoustic pulses” value was determined as 4.04.
Take `CC1CNc2c(cccc2S(=O)(=O)N[C@@H](CCCNC(=N)N)C(=O)N2CC[C@@H](C)C[C@@H]2C(=O)O)C1` (stereo not given in full) [Argatroban]: the “habituation to 1-s acoustic pulses” value is -0.436.
Turning to `Clc1ccccc1C(c1ccccc1)(c1ccccc1)n1ccnc1` [Clotrimazole], the “habituation to 1-s acoustic pulses” value was -1.97.
Turning to `CC[C@H]1OC(=O)[C@H](C)[C@@H](O[C@H]2C[C@@](C)(OC)[C@@H](O)[C@H](C)O2)[C@H](C)[C@@H](O[C@@H]2O[C@H](C)C[C@H](N(C)C)[C@H]2O)[C@](C)(O)C[C@@H](C)CN(C)[C@H](C)[C@@H](O)[C@]1(C)O` [Azithromycin], the “habituation to 1-s acoustic pulses” value came out at 4.52.
For `CCOC(=O)C1=C(C)NC(C)=C(C(=O)OC)C1c1cccc(Cl)c1Cl` (stereo not given) [Felodipine], the “habituation to 1-s acoustic pulses” value is -11.1.
Regarding `Cc1cn([C@H]2C=C[C@@H](CO)O2)c(=O)[nH]c1=O` [Stavudine], the “habituation to 1-s acoustic pulses” value was -0.918.
For the molecule `CC(=O)Nc1ccc(O)cc1` [Acetaminophen], the “habituation to 1-s acoustic pulses” value was -1.9.
In the case of `CCOC(=O)N1CCC(=C2c3ccc(Cl)cc3CCc3cccnc32)CC1` [Loratidine], the “habituation to 1-s acoustic pulses” value is -7.1.
Regarding `COc1cc2nccc(Oc3ccc(NC(=O)C4(C(=O)Nc5ccc(F)cc5)CC4)cc3)c2cc1OC`, the “habituation to 1-s acoustic pulses” value was -4.53.
